Experimental data reported in PubChem BioAssay (NCATS).
“And” between values parts separate entries of the source, which are not always exact repeats. Identical values can stand only once. Unmarked numbers belong to inactive results. Results filed as inconclusive are left out. A call without a number means that no potency is given here. The source made the active and inactive calls. Unless noted, calls come from the whole dose curve; as a rule, active = well fitted curve in either direction with a large enough effect (not every such curve was filed as active); inconclusive = small, poorly fitted or top-dose-only effect, or another doubt; inactive = flat fitted curve, though single readings scatter.

Assays:
[1] = Stat Signaling Pathway (AID 446);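 note: ME-180 cervical cancer cells given 40 pM IL-6 alongside compound; SIE-controlled beta-lactamase reporter measured as 460/530 nm FRET emission ratio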
Procedure, shortened: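 Overnight-plated ME-180 cells bearing a STAT Inducible Element beta-lactamase reporter; 5 h co-exposure to compound and 40 pM IL-6; values normalized to 300 pM IL-6 and 125 nM JAK inhibitor controls.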

[2] = target: Glucocorticoid receptor (Homo sapiens) (UniProt P04150); assay: GR-GFP Redistribution (AID 450;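 active = compounds whose dose series gives a full or clear partial fitted curve of increased nuclear translocation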; note: potency is the fitted concentration of half-maximal effect); settings: U2OS GR-GFP nuclear translocation, laser cytometry, 2 h
Sequence of Glucocorticoid receptor (Homo sapiens) (P04150 whole entry, looked up, the tested form may be a part): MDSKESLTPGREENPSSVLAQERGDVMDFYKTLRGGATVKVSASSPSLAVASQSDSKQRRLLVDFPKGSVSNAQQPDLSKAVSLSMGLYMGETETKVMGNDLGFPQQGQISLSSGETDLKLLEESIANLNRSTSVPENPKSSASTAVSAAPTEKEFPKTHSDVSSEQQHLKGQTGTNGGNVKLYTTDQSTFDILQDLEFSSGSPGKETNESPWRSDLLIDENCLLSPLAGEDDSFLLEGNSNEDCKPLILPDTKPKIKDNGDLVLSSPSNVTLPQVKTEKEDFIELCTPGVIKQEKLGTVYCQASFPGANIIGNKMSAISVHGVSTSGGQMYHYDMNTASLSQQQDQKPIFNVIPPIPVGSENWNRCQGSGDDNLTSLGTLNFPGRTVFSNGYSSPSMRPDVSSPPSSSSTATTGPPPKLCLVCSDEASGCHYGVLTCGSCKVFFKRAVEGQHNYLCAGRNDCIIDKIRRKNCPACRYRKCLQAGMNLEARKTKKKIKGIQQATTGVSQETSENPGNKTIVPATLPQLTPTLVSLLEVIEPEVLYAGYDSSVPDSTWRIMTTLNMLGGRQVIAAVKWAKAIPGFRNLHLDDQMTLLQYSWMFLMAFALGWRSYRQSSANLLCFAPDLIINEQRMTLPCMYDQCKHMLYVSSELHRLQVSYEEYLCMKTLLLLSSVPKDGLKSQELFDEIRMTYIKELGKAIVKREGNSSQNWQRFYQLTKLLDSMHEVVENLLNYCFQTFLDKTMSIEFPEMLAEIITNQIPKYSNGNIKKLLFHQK

[3] = target: Glucocorticoid receptor (Homo sapiens) (UniProt P04150); assay: GR-EFC Redistribution (AID 451; calls by dose curve; note: potency is the fitted concentration of half-maximal effect); settings: CHO-K1 GR-EFC translocation, beta-gal luminescence, 2 h
Procedure, shortened: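 CHO-K1 cells expressing nuclear EA and GR-ED fragments of b-gal; compounds titrated up to 46 uM final, 2 h at 37 C. GR nuclear translocation read as complemented b-gal luminescence after 1 h RT detection.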

[4] = target: Mitogen-activated protein kinase 10 (Mus musculus) (UniProt Q61831); assay: JNK3 AlphaScreen Assay (AID 530);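 note: kinase came from lysate of stimulated human HepG2 cells; signal reports phosphorylation of biotinylated GST-cJun 1-79 at Ser73 with 10 µM ATP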
Procedure, shortened: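 HepG2 lysate (IL-1b/TNFa pre-activated) + biotin-GST-cJun 1-79 + anti-pSer73 cJun; cpd titration, 15 min RT; ATP 10 uM start; Tris pH 7.6, MgCl2, DTT, vanadate; beads in EDTA buffer; AlphaScreen.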

[5] = Cell Viability - N2a (AID 540; active = well fitted curve in the direction sought with a large enough effect; an effect the other way counts as inactive or inconclusive;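 note: cells exposed to compound for 40 h at 37 °C; nearly all actives have a fitted effect of over 45% in size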)
Procedure, shortened: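 In this qHTS cytotoxicity screen, ATP-dependent luciferase luminescence reports viable N2a cells after a 40 hr compound exposure in complete culture medium. Potencies are AC50 values from standard Hill equation fits.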

[6] = Cell Viability - NIH 3T3 (AID 541; active = well fitted curve in the direction sought with a large enough effect; an effect the other way counts as inactive or inconclusive;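 note: cells exposed to compound for 40 hours; nearly all actives have a fitted effect of over 25% in size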)
Procedure, shortened: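 In this cytotoxicity screen, acute toxicity is scored as an ATP drop measured by CellTiter-Glo in NIH 3T3 fibroblasts following a 40 hr, 37 °C incubation with compound.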

[7] = Cell Viability - HUV-EC-C (AID 542; active = well fitted curve in the direction sought with a large enough effect; an effect the other way counts as inactive or inconclusive;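 note: cells exposed to compound for 40 hours; nearly all actives have a fitted effect of over 35% in size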)
Procedure, shortened: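 Concentration-dependent ATP loss in HUV-EC-C cells is the measure. Exposure lasts 40 hr at 37 °C; luminescence follows CellTiter-Glo addition, and Hill fits give AC50.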

[8] = Cell Viability - H-4-II-E (AID 543; active = well fitted curve in the direction sought with a large enough effect; an effect the other way counts as inactive or inconclusive;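 note: cells exposed to compound for 40 hours; nearly all actives have a fitted effect of over 35% in size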)
Procedure, shortened: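 AC50 from Hill-modelled qHTS concentration-response curves. H-4-II-E rat hepatoma cells in complete medium, 40 hr exposure at 37 °C, viability by CellTiter-Glo ATP luminescence.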

[9] = Cell Viability - SH-SY5Y (AID 544; active = well fitted curve in the direction sought with a large enough effect; an effect the other way counts as inactive or inconclusive;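 note: cells exposed to compound for 40 hours; nearly all actives have a fitted effect of over 55% in size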); settings: SH-SY5Y neuroblastoma cell viability; at 92.2 µM (top of the series)
Procedure, shortened: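 Quantitative HTS in SH-SY5Y neuroblastoma cells, 40 hr treatment at 37 °C, ATP content by luciferase luminescence; AC50 from Hill fits.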

[10] = Cell Viability - Renal Proximal Tubule (AID 545; active = well fitted curve in the direction sought with a large enough effect; an effect the other way counts as inactive or inconclusive;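 note: cells exposed to compound for 40 hours; nearly all actives have a fitted effect of over 40% in size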)
Procedure, shortened: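 Viability taken as intracellular ATP (CellTiter-Glo luminescence) after 40 hr, 37 °C compound treatment of primary proximal tubule cells from rat kidney, 1000 cells/well; Hill-equation fits of qHTS concentration-response data gave AC50.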

Cc1cccc(Nc2ccccc2C(=O)O)c1C
outcome [1]: inactive
Potency [2]: > 20.6 µM
Potency [3]: > 20.6 µM
outcome [4]: inactive

C[C@@H]1CCC[C@H](C)N1
outcome [1]: inactive
Potency [2]: > 20.6 µM
Potency [3]: > 20.6 µM
outcome [4]: inactive

NC(=O)CC[C@@H](N)C(=O)O
outcome [1]: inactive
Potency [2]: > 46 µM
Potency [3]: > 46 µM
outcome [4]: inactive

O=C(O)c1ccccc1C(=O)Nc1ccc(S(=O)(=O)Nc2nccs2)cc1
outcome [1]: inactive
Potency [2]: > 20.6 µM
Potency [3]: > 20.6 µM
outcome [4]: inactive

NC(N)=NCCN1CCCCCCC1
outcome [1]: inactive
Potency [2]: > 20.6 µM
Potency [3]: > 20.6 µM
outcome [4]: inactive

CCOC(=O)[C@H](CCc1ccccc1)N[C@@H](C)C(=O)N1CCC[C@H]1C(=O)O
outcome [1]: inactive
Potency [2]: > 20.6 µM
Potency [3]: > 20.6 µM
outcome [4]: inactive

Cn1c([N+](=O)[O-])cnc1COC(N)=O
outcome [1]: inactive
Potency [2]: > 20.6 µM
Potency [3]: > 20.6 µM
outcome [4]: inactive

COc1ccc(NS(=O)(=O)c2ccc(N)cc2)nn1
outcome [1]: inactive
Potency [2]: > 20.6 µM
Potency [3]: > 20.6 µM
outcome [4]: inactive

CCCCOC(=O)c1ccc(N)cc1
outcome [1]: inactive
Potency [2]: > 20.6 µM
Potency [3]: > 20.6 µM
outcome [4]: inactive
outcome [5]: inactive
outcome [6]: inactive
outcome [7]: inactive
outcome [8]: inactive
viability change, negative = cytotoxic [9]: -11.2%
outcome [10]: inactive

CC1CCc2cc(F)cc3c(=O)c(C(=O)O)cn1c23 (stereo unspecified)
outcome [1]: inactive
Potency [2]: > 20.6 µM

O=C(O)c1ccccc1OP(=O)(O)O
outcome [1]: inactive
Potency [2]: > 20.6 µM
Potency [3]: > 20.6 µM
outcome [4]: inactive

Cc1c(NC(=O)c2cccnc2)c(=O)n(-c2ccccc2)n1C
outcome [1]: inactive
Potency [2]: > 20.6 µM
Potency [3]: > 20.6 µM
outcome [4]: inactive

NC(N)=NS(=O)(=O)c1ccc(N)cc1
outcome [1]: inactive
Potency [2]: > 20.6 µM
Potency [3]: > 20.6 µM
outcome [4]: inactive

CC1(C)S[C@@H]2[C@H](NC(=O)C(C(=O)O)c3ccccc3)C(=O)N2[C@H]1C(=O)O (stereo partly specified)
outcome [1]: inactive
Potency [2]: > 20.6 µM

Cc1cc(C)nc(NS(=O)(=O)c2ccc(N)cc2)n1
outcome [1]: inactive
Potency [2]: > 20.6 µM
Potency [3]: > 20.6 µM
outcome [4]: inactive
outcome [5]: inactive
outcome [6]: inactive
outcome [7]: inactive
outcome [8]: inactive
viability change, negative = cytotoxic [9]: -0.461%
outcome [10]: inactive

CC(=O)NS(=O)(=O)c1ccc(N)cc1
outcome [1]: inactive
Potency [2]: > 20.6 µM
Potency [3]: > 20.6 µM
outcome [4]: inactive
outcome [5]: inactive
outcome [6]: inactive
outcome [7]: inactive
outcome [8]: inactive
viability change, negative = cytotoxic [9]: -13.1%
outcome [10]: inactive

CC(C)(C)C(=O)OCOC(=O)[C@@H]1N2C(=O)[C@@H](NC(=O)[C@H](N)c3ccccc3)[C@H]2SC1(C)C
outcome [1]: inactive
outcome [4]: inactive

OC(CCN1CCCC1)(c1ccccc1)C1CCCCC1 (stereo unspecified)
outcome [1]: inactive
Potency [2]: > 20.6 µM

COc1ccc2cc(CCC(C)=O)ccc2c1
outcome [1]: inactive
Potency [2]: > 20.6 µM
Potency [3]: > 20.6 µM
outcome [4]: inactive

O=C(O)CCCc1ccccc1
outcome [1]: inactive
Potency [2]: > 20.6 µM

CN1C(C)(C)CCCC1(C)C
outcome [1]: inactive
Potency [2]: > 46 µM and > 20.6 µM
Potency [3]: > 46 µM and > 20.6 µM
outcome [4]: inactive

CCc1cccc(CC)c1NC(=O)CN(CC(=O)O)CC(=O)O
outcome [1]: inactive
Potency [2]: > 20.6 µM
Potency [3]: > 20.6 µM
outcome [4]: inactive

NS(=O)(=O)c1cc2c(cc1C(F)(F)F)NCNS2(=O)=O
outcome [1]: inactive
Potency [2]: > 20.6 µM
Potency [3]: > 20.6 µM
outcome [4]: inactive

CC(=O)[C@@]1(O)CC[C@H]2[C@@H]3C[C@H](C)C4=CC(=O)C=C[C@]4(C)[C@@]3(F)[C@@H](O)C[C@@]21C
outcome [1]: inactive
Potency [2]: > 20.6 µM

Nc1ccc(S(=O)(=O)c2ccc(N)cc2)cc1
outcome [1]: inactive
outcome [4]: inactive
outcome [5]: inactive
outcome [7]: inactive
outcome [8]: inactive
viability change, negative = cytotoxic [9]: -10.9%
outcome [10]: inactive

O=C1C(c2[nH]c3ccccc3c2O)=Nc2ccccc21
outcome [5]: inactive
outcome [7]: inactive
outcome [8]: inactive
viability change, negative = cytotoxic [9]: -102% (active)
outcome [10]: inactive

CC(=O)OCC(COC(C)=O)OC(C)=O
outcome [4]: inactive
outcome [5]: inactive
outcome [6]: inactive
outcome [7]: inactive
outcome [8]: inactive
viability change, negative = cytotoxic [9]: 13.4%
outcome [10]: inactive
